Paper PMC7862700, “An all-to-all approach to the identification of sequence-specific readers for epigenetic DNA modifications on cytosine”

Columns and labels:
Experiment in all cases: DAPPL (digital affinity profiling via proximity ligation, sequencing); 10 mM Tris-HCl pH 7.5, 50 mM NaCl, 1 mM DTT, 4% glycerol, room temperature, 30 min; GST-TFs on glutathione beads, 16-mer random dsDNA library, 0.1% formaldehyde crosslink after washing; high values mean tight binding
Conditions in all cases: protein: recombinant; tags: N-terminal GST; dsDNA, one strand shown
ERF = target: T1, ERF (Homo sapiens, UniProt P50548 1-548)
T1 sequence: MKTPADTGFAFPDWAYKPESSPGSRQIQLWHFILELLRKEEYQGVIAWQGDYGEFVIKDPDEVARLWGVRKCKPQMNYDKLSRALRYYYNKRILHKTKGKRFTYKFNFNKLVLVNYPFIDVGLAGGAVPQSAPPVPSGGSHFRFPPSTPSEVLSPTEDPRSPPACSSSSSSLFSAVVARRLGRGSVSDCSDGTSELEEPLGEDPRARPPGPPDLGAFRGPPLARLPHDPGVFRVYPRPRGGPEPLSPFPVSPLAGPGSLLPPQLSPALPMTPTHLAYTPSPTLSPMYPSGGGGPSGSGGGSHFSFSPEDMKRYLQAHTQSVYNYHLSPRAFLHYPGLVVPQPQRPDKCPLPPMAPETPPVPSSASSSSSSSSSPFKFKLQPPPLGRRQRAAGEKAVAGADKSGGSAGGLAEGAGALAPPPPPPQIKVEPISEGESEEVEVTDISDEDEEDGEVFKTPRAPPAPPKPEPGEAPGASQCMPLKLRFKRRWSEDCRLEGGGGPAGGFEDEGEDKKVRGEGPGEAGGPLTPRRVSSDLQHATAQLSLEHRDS
Summary of the method: (§1)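 Each value of binding signal is a hexamer's read frequency for a factor divided by the same hexamer's frequency in the tag-only sample. Barcoded, bead-captured GST fusions of human transcription factors made in yeast were pooled with that sample and incubated with 200 nmole of a random double-stranded 16-mer DNA library in Tris/NaCl/DTT/glycerol buffer at room temperature for 30 min. Washing, 0.1% formaldehyde crosslinking, proximity ligation, PCR and Illumina NextSeq500 sequencing followed.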

ETV3L = target: T2, ETV3L (Homo sapiens, UniProt Q6ZN32 1-361)
T2 sequence: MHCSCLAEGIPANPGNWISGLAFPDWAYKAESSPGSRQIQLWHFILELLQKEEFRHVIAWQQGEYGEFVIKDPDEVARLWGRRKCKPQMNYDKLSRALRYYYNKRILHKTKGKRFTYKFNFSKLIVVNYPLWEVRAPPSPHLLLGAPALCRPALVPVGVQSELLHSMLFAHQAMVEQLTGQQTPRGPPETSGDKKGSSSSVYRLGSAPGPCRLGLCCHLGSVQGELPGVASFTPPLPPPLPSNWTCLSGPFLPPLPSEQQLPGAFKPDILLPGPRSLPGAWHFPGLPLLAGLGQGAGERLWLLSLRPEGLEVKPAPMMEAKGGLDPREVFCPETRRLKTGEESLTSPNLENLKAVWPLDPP
Summary of the method: as §1

ETS2 = target: T3, ETS2 (Homo sapiens, UniProt P15036 1-469)
T3 sequence: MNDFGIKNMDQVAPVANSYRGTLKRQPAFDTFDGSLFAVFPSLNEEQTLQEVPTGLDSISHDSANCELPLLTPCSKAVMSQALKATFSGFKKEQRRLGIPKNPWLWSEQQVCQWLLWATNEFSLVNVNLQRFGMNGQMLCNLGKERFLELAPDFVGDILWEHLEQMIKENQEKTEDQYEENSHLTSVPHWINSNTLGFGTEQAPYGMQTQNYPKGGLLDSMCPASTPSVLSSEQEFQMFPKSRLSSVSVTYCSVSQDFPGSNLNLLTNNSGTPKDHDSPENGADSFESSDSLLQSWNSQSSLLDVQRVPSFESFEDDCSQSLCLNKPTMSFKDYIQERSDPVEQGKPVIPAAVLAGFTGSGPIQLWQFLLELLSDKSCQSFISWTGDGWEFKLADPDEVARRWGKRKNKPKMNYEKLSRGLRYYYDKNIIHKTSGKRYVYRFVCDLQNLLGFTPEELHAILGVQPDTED
Summary of the method: as §1

SPDEF = target: T4, SPDEF (Homo sapiens, UniProt O95238 1-335)
T4 sequence: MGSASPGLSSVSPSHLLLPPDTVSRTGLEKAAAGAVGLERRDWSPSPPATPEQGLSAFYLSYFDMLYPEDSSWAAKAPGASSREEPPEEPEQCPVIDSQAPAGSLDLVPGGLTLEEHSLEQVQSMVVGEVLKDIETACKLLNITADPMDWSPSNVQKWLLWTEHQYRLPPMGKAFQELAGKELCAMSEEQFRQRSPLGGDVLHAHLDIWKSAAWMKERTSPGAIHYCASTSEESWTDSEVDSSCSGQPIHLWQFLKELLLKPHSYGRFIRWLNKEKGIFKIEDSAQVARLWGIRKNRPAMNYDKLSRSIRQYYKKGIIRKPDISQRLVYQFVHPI
Summary of the method: as §1

ETV7 = target: T5, ETV7 (Homo sapiens, UniProt Q9Y603 1-341)
T5 sequence: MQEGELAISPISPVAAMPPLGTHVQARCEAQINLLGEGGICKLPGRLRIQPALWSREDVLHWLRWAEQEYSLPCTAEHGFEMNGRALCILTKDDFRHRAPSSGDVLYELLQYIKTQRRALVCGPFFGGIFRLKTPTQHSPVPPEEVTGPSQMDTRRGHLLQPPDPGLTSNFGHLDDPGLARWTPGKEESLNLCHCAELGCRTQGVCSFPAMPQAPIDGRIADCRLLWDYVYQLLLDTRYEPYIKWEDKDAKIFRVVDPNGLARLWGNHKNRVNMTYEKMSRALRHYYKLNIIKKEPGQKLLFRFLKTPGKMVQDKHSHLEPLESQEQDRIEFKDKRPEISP
Summary of the method: as §1

ELF5 = target: T6, ELF5 (Homo sapiens, UniProt Q9UKW6-2 1-255)
T6 sequence: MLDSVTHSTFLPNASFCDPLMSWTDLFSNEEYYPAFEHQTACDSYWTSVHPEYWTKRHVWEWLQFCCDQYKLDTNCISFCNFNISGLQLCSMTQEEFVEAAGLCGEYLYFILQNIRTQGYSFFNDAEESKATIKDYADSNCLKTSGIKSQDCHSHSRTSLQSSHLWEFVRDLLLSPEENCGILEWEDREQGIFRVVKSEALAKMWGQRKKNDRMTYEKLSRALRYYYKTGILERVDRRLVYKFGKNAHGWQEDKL
Summary of the method: as §1

ETV3 = target: T7, ETV3 (Homo sapiens, UniProt P41162-2 1-143)
T7 sequence: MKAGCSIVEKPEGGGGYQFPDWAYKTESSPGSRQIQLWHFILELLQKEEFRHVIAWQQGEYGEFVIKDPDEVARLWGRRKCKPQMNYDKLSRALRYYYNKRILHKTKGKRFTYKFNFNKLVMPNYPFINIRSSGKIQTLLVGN
Summary of the method: as §1

ETV6 = ETV6 (Homo sapiens, UniProt P41212 1-452)
Sequence of ETV6 (P41212 whole entry): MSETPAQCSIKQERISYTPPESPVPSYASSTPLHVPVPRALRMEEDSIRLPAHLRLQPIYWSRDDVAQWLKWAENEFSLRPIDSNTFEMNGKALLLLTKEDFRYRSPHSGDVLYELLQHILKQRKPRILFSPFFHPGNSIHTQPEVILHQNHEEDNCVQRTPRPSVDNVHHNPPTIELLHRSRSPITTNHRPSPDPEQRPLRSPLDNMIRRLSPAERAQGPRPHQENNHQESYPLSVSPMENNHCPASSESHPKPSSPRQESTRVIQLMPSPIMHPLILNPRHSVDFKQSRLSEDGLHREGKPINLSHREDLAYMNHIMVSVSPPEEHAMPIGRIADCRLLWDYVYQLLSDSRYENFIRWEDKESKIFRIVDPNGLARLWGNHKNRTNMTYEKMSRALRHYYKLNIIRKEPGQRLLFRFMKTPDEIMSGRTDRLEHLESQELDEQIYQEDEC
Summary of the method: as §1

Q: How did the binding signal (ERF) turn out when TTAATT was run?
A: The binding signal was 1.39 fold enrichment (6-mer frequency, TF over GST control).

Q: And the binding signal (ETV3L)?
A: The binding signal was 1.39 fold enrichment (6-mer frequency, TF over GST control).

Q: What about the binding signal (ETS2) of the same sequence?
A: The binding signal was 1.5 fold enrichment (6-mer frequency, TF over GST control).

Q: What about the binding signal (SPDEF) of the same sequence?
A: The binding signal was 1.3 fold enrichment (6-mer frequency, TF over GST control).

Q: What about the binding signal (ETV7) of the same sequence?
A: The binding signal was 1.55 fold enrichment (6-mer frequency, TF over GST control).

Q: And the binding signal (ELF5)?
A: The binding signal was 1.43 fold enrichment (6-mer frequency, TF over GST control).

Q: What about the binding signal (ETV3) of the same sequence?
A: Its binding signal is 1.44 fold enrichment (6-mer frequency, TF over GST control).

Q: What about the binding signal (ETV6) of the same sequence?
A: The binding signal was 1.4 fold enrichment (6-mer frequency, TF over GST control).

Q: TACCAT was tested. Which binding signal (ERF) did it give?
A: Its binding signal is 1.22 fold enrichment (6-mer frequency, TF over GST control).

Q: What about the binding signal (ETV3L) of the same sequence?
A: Its binding signal is 1.25 fold enrichment (6-mer frequency, TF over GST control).

Q: And the binding signal (ETS2)?
A: The binding signal was 1.22 fold enrichment (6-mer frequency, TF over GST control).

Q: What about the binding signal (SPDEF) of the same sequence?
A: Its binding signal is 1.16 fold enrichment (6-mer frequency, TF over GST control).

Q: And the binding signal (ETV7)?
A: The binding signal was 1.16 fold enrichment (6-mer frequency, TF over GST control).

Q: And the binding signal (ELF5)?
A: The binding signal was 1.14 fold enrichment (6-mer frequency, TF over GST control).

Q: What about the binding signal (ETV3) of the same sequence?
A: The binding signal was 1.17 fold enrichment (6-mer frequency, TF over GST control).

Q: What about the binding signal (ETV6) of the same sequence?
A: Its binding signal is 1.17 fold enrichment (6-mer frequency, TF over GST control).

Q: ATTTAC was tested. Which binding signal (ERF) did it give?
A: Its binding signal is 1.27 fold enrichment (6-mer frequency, TF over GST control).

Q: What about the binding signal (ETV3L) of the same sequence?
A: Its binding signal is 1.18 fold enrichment (6-mer frequency, TF over GST control).

Q: And the binding signal (ETS2)?
A: The binding signal was 1.28 fold enrichment (6-mer frequency, TF over GST control).

Q: What about the binding signal (SPDEF) of the same sequence?
A: Its binding signal is 1.21 fold enrichment (6-mer frequency, TF over GST control).

Q: What about the binding signal (ETV7) of the same sequence?
A: The binding signal was 1.28 fold enrichment (6-mer frequency, TF over GST control).

Q: And the binding signal (ELF5)?
A: Its binding signal is 1.25 fold enrichment (6-mer frequency, TF over GST control).

Q: And the binding signal (ETV3)?
A: The binding signal was 1.29 fold enrichment (6-mer frequency, TF over GST control).

Q: What about the binding signal (ETV6) of the same sequence?
A: Its binding signal is 1.18 fold enrichment (6-mer frequency, TF over GST control).

Q: TTCTCG was tested. Which binding signal (ERF) did it give?
A: Its binding signal is 1.27 fold enrichment (6-mer frequency, TF over GST control).

Q: What about the binding signal (ETV3L) of the same sequence?
A: Its binding signal is 1.46 fold enrichment (6-mer frequency, TF over GST control).

Q: What about the binding signal (ETS2) of the same sequence?
A: The binding signal was 1.45 fold enrichment (6-mer frequency, TF over GST control).

Q: What about the binding signal (SPDEF) of the same sequence?
A: The binding signal was 1.34 fold enrichment (6-mer frequency, TF over GST control).

Q: And the binding signal (ETV7)?
A: Its binding signal is 1.48 fold enrichment (6-mer frequency, TF over GST control).

Q: What about the binding signal (ELF5) of the same sequence?
A: Its binding signal is 1.47 fold enrichment (6-mer frequency, TF over GST control).

Q: And the binding signal (ETV3)?
A: The binding signal was 1.27 fold enrichment (6-mer frequency, TF over GST control).

Q: What about the binding signal (ETV6) of the same sequence?
A: The binding signal was 1.36 fold enrichment (6-mer frequency, TF over GST control).
